Only some compounds are listed: those with a hit (about 19% of all), similar ones and a draw of the others.
IL-1B inflam inh: inflammasome signaling inhibition, IL-1 beta readout; actives 4.7% (n = 360,000); THP-1 LPS/ATP IL-1B secretion, AlphaLISA, 16 h; hits give low values; AID 743279; activity change, % at 57.5 µM; in the data active = activity change below about -50%; inconclusive = mostly about -30% to -49%
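THP-1 cells pretreated 1 hr with compounds (up to 57.5 uM final), then stimulated with LPS (250 ng/mL final) plus ATP (1.25 mM final); secreted IL-1B measured by AlphaLISA after 16 hr, decreased signal indicating inhibition.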
TDP1 cell noCPT: qHTS for Inhibitors of human tyrosyl-DNA phosphodiesterase 1 (TDP1): qHTS in cells in absence of CPT; DT40 Tdp1-/- hTDP1 cells, no CPT, ATP luminescence, 48 h; Potency, µM (highest dose often 46.2 µM), for the others: at the highest dose activity change, negative = growth inhibition, usual class: inhibitors; actives 15% (n = 420,000); also: potency is read from the fitted curve at half-maximal effect; nearly all actives have a fitted effect of over 55% in size
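No-CPT arm: Tdp1-/-;hTDP1 DT40 cells (400/well) plus compounds, incubated ≥48 hr at 37 °C. Readout CellTiter-Glo luminescence.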
TDP1 cell CPT: growth inhibition of DT40 Tdp1-/-;hTDP1 cells with camptothecin (screen for TDP1 inhibitors). chicken DT40 Tdp1-/-;hTDP1 cells + 20 nM CPT, ATP luminescence, 48 h. Potency, µM (highest dose often 46.2 µM), inactives show at the top dose activity change, negative = growth inhibition, most hits filed as inhibitors. actives 12% (n = 420,000). AID 686979; also: potency is read from the fitted curve at half-maximal effect; nearly all actives have a fitted effect of over 55% in size
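Cell growth measured by CellTiter-Glo luminescence after a minimum 48 h, 37 C compound exposure with 20 nM CPT in Tdp1-knockout DT40 cells stably expressing hTDP1, seeded 400/well; qHTS titration format.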
HT1080 IDH1KD tx: HT-1080 IDH1 knockdown cell toxicity (counter line); HT-1080 IDH1 knockdown viability, ATP luminescence, 48 h; Potency, µM (series often up to 46.1 µM), inactives show at the highest dose activity, negative = toxicity, most hits filed as cytotoxic; actives 2% (n = 360,000);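 also: potency is read from the fitted curve at half-maximal effect; 0% = DMSO wells and -100% = cell-free medium wells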
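In this qHTS, HT-1080 cells depleted of IDH1 are exposed for 48 h at 37 °C to compound titrations. Toxicity is scored from CellTiter-Glo luminescence, with DMSO as full viability and medium alone as none.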
HT1080-NT tox: kills 2HG-producing HT-1080-NT fibrosarcoma cells; Potency, µM (doses to about 46.1 µM), for the others: at the top dose activity, negative = less viability, actives largely listed as cytotoxic; HT-1080-NT fibrosarcoma viability, CellTiter-Glo ATP luminescence, 48 h; actives 1.6% (n = 360,000);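 also: NT is the 2HG producing partner of a matched IDH1 knockdown line; potency is read from the fitted curve at half-maximal effect; 0% = DMSO-treated cells and -100% = media-only wells without cells; nearly all actives have a fitted effect of over 55% in size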
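750 cells/well, RPMI + 5% FBS; 2 h settle, compound pin-transfer, 48 h at 37 degrees C. CellTiter-Glo 10 min RT, luminescence. Normalized to DMSO and media-only wells.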
Active calls of the source: *; ? = inconclusive; . = no result given; [ ] = another dose, or the depositor's remark. Unless noted, calls follow the shape of the dose curve; as a rule, active = well fitted curve in the direction sought with a large enough effect; inconclusive = small, poorly fitted or top-dose-only effect, or another doubt; inactive = no such curve, though single readings can be large; an effect the other way counts as inactive or inconclusive. Unless noted, % is scaled to controls: 0 for no effect and ±100 for the full control effect.

SMILES	IL-1B inflam inh	TDP1 cell noCPT	TDP1 cell CPT	HT1080 IDH1KD tx	HT1080-NT tox
N#Cc1c(N)nc(-c2ccccc2)nc1-c1ccccc1	-4	-2%	-3%	?	?
N#C/C(=C\c1cn(Cc2ccc(F)cc2)c2ccccc12)C(=O)NCc1ccco1	16	?	18µM*	?	?
COc1cc(/C=C/C(=O)c2ccc(F)cc2)cc(OC)c1OC	-74*	16µM*	?	18µM*	23µM*
O=C1OC(/C(=C\Nc2cc(Cl)ccc2O)[N+](=O)[O-])c2ccccc21 (stereo unspecified)	-170*	?	9%	?	?
O=[N+]([O-])c1cccc2c[nH]nc12	.	-13%	?	.	.
CC1=C(C(=O)Nc2cc(C)cc(C)c2)C2(CCCCC2)OC1=O	.	-24%	?	.	.
O=c1c2c(n3cnnc3n1C1CCCCC1)-c1ccccc1CC21CCCCC1	16	26µM*	21µM*	26%	-1%
COc1ccc(Cl)cc1NC(=O)CN(C)CC(=O)Nc1ccc(Br)cc1	-89*	?	?	?	?
Cc1cc(NC(=O)CCS(=O)(=O)c2nc(-c3ccccc3)cc(C(F)(F)F)n2)no1	-121*	1.8µM*	1.6µM*	-14%[9.24 µM]	?
CCCCNC(=O)Nc1ccc(C2SCCS2)cc1	.	16µM*	?	-12%	-20%
O=C(NCCc1ccc(F)cc1)C(=O)NCC1CCCN1S(=O)(=O)c1ccccc1 (stereo unspecified)	-80*	8.2µM*	10µM*	?	-19%
C[C@@H](CO)NC(=O)[C@H]1O[C@@H](n2cnc3c(N)ncnc32)[C@H](O)[C@@H]1O	-3	2%	-1%	15%	0%
O=C(CN1C(=O)c2ccccc2C1=O)OCC(=O)N1CCc2ccccc2C1	34	0.0092µM*	-11%	-1%	-2%
CCc1ccc(N2C(=O)N(CC(=O)C(C)(C)C)c3ccccc3S2(=O)=O)cc1	.	21µM*	13µM*	.	.
Cc1ccc(C)c(CN2C(=O)c3ccccc3S(=O)(=O)c3ccc(C(=O)N4CCN(Cc5ccccc5)CC4)cc32)c1	.	6.5µM*	6.5µM*	.	.
O=C(COc1ccc(S(=O)(=O)NC2CCCCC2)cc1)NC1CCCC1	8	-28%	-26%	4%	-1%
COc1ccc(NC(=O)COC(=O)c2c3c(nc4ccccc24)CCCC3)cc1Cl	?	7.3µM*	21µM*	?	?
CC(C)OCCCNc1sc(S(=O)(=O)c2ccccc2)nc1S(=O)(=O)c1ccc(Cl)cc1	.	18µM*	?	.	.
CCCN(CCC)C(=O)CC(c1ccccc1)c1cc(C)ccc1O (stereo unspecified)	-57*	?	?	?	?
CCc1ccccc1NC(=O)N1CC(C)Sc2ccccc21 (stereo unspecified)	.	?	21µM*	.	.
Cc1sc2ncn(CC(=O)N3CCN(c4ccccn4)CC3)c(=O)c2c1S(=O)(=O)N1CCCCC1	-28	-27%	-1%	4%	-1%
Cc1ccc(/C([O-])=C(/C(=S)Nc2ccc(SC(F)F)cc2)[n+]2ccccc2)cc1[N+](=O)[O-]	0	12µM*	?	3%	0%
CN(C)C(=O)C[C@@H]1CC[C@@H](NC(=O)C2CCC2)[C@@H](CO)O1	16	0%	-6%	20%	3%
CCOC(=O)c1cc(-c2ccccc2)n(CC(=O)NCc2ccc(C)cc2)c1C	.	8.2µM*	?	.	.
COc1cc(-c2nc3cnccn3c2Nc2c(C)cccc2C)ccc1O	23	?	?	5%	-21%
SMILES	IL-1B inflam inh	TDP1 cell noCPT	TDP1 cell CPT	HT1080 IDH1KD tx	HT1080-NT tox
COC(=O)/C=C/c1cccc([C@H]2[C@@H]3C=CC[C@@H](C)[C@@H]3C(=O)N2Cc2ccccc2)c1	9	16µM*	23µM*	-11%	-11%
COc1cc([N+](=O)[O-])cc(/C=N/NC(=O)C(C)Nc2cccc3ccccc23)c1O (stereo unspecified)	55	?	16µM*	18µM*	?
CCc1ccccc1Nc1ncnc2c1cnn2-c1ccc(C)cc1C	.	18µM*	?	.	.
Cc1cc(C(=O)O)ccc1N=Cc1c(O)ccc2ccccc12	22	0%	1%	-28%	?
CCCn1c(N)c(C(=O)CSc2nc(C)cs2)c(=O)[nH]c1=O	-11	15µM*	?	-1%	2%
O=C1CC(/C=C/c2ccccn2)=Nc2ccccc2N1	-75*	15µM*	?	2%	-1%
Cc1cc2nc(C(C)(C)C)c(Cc3ccsc3)n2c(C)c1Br	69	?	?	?	29µM*
CN(Cc1c(C(=O)N/N=C/c2ccccc2O)nnn1-c1nonc1N)C1CCCCC1	146	6.5µM*	?	?	12µM*
COc1ccc(OCc2nnnn2-c2ccccc2)cc1	-10	-1%	-4%	-1%	20%
Cc1ccc(C)c(CN2CCSCC2)c1	10	-2%	-8%	6%	7%
Cc1nn2c([nH]c(=O)c3ccccc32)c1C=O	10	-2%	?	?	18µM*
CCCCNC(=O)COC(=O)c1c2c(nc3ccccc13)/C(=C/c1cccs1)CC2	-27	?	23µM*	?	-22%
O=C(COC(=O)c1ccc(Cl)c(S(=O)(=O)N2CCCCC2)c1)NC1CCCCC1	25	-11%	-11%	4%	1%
COC(=O)c1c(C(=O)OC)c(-c2cccc(F)c2)n2c1CS(=O)(=O)C2	8	15%	-3%	1%	-2%
CCCCCc1cc(=O)oc2c(C(CCN3CCCCC3)c3ccc4c(c3)OCO4)c(OC)cc(OC)c12 (stereo unspecified)	-18	?	23µM*	?	?
CC1CCCC(NC(=O)CN(C)CC(=O)Nc2ccc(F)cc2)C1C (stereo unspecified)	31	-15%	?	5%	6%
COc1ccc(-c2ccc(OC)c([C@H]3[C@H]4C=CC[C@@H](C)[C@@H]4C(=O)N3Cc3ccccc3)c2)cc1OC	-17	16µM*	?	6%	13%
C/C(=N\NC(=O)c1nnn(-c2nonc2N)c1CSc1ccc(C)cc1)c1cccnc1	-5	?	?	-1%	8%
COc1cc(-c2[nH]ncc2CN2CCN(Cc3cccs3)CC2)cc(OC)c1OC	40	21µM*	18µM*	-25%	-19%
O=C(c1ccccc1)C(O)C(c1ccccc1)N1CCOCC1 (stereo unspecified)	14	3%	-4%	9%	7%
